Inconclusive results are not listed. Activity calls are given as the source filed them. Unless noted, calls follow the shape of the dose curve; as a rule, active = well fitted curve in the direction sought with a large enough effect in the repeat runs; inconclusive = weak or mixed curves; inactive = no such curve, though single readings can be large; an effect the other way counts as inactive or inconclusive.
Tests used:
[1] = target: Peroxisome proliferator-activated receptor delta (Homo sapiens) (UniProt Q03181); test: qHTS assay to identify small molecule agonists of the peroxisome proliferator-activated receptor delta (PPARd) signaling pathway (AID 743212; calls by dose curve)
Outline: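 Quantitative high-throughput agonist screen in a HEK293H beta-lactamase reporter line under UAS control. Compounds in DMSO, at 37 C. Fluorescence read after 2 h with FRET substrate at room temperature.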

[2] = qHTS assay to identify small molecule antagonists of the peroxisome proliferator-activated receptor delta (PPARd) signaling pathway - cell viability counter screen (AID 743213); also: nearly all actives have a fitted effect of over 50% in size
Outline: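 CellTiter-Glo was added to PPARd-bla HEK293H wells following 17 h compound treatment in the presence of 300 nM L165041. Luminescence was recorded after 30 min at room temperature.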

[3] = target: Peroxisome proliferator-activated receptor delta (Homo sapiens) (UniProt Q03181); test: qHTS assay to identify small molecule antagonists of the peroxisome proliferator-activated receptor delta (PPARd) signaling pathway (AID 743215; active = well fitted inhibition curve with a large enough effect in the signal ratio in the repeat runs, not every such curve was filed as active; the % refers to the signal ratio;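 also: cells stimulated with agonist L165041 at 300 nM final during compound exposure; series mostly up to about 62 µM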)
Outline: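 Read-out is beta-lactamase FRET fluorescence, measured 2 h after substrate addition at room temperature. Beforehand, UAS-bla HEK293H cells carrying the PPARd reporter were exposed to compounds with L165041 at 300 nM final for 17 h at 37 C.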

[4] = target: Bile acid receptor (Homo sapiens) (UniProt Q96RI1); test: qHTS assay to identify small molecule antagonists of the farnesoid-X-receptor (FXR) signaling pathway (AID 743217; active = well fitted inhibition curve with a large enough effect in the signal ratio in the repeat runs, not every such curve was filed as active; the % refers to the signal ratio)
Outline: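 HEK 293T FXR-UAS-bla, 5000 cells/well; compound + CDCA 50 uM final; 16 h, 37 °C; B/G FRET substrate 2 h RT; fluorescence.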

[5] = qHTS assay to identify small molecule agonists of the farnesoid-X-receptor (FXR) signaling pathway - cell viability counter screen (AID 743218); also: nearly all actives have a fitted effect of over 45% in size
Outline: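 HEK 293T FXR-bla cells; 5 h pre-incubation, 16 h compound exposure at 37 C; LiveBLAzer substrate 2 h RT, then CellTiter-Glo 30 min RT, luminescence.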

[6] = target: Bile acid receptor (Homo sapiens) (UniProt Q96RI1); test: qHTS assay to identify small molecule agonists of the farnesoid-X-receptor (FXR) signaling pathway (AID 743220; active = well fitted activation curve with a large enough effect in the signal ratio in the repeat runs, not every such curve was filed as active; the % refers to the signal ratio)
Outline: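 Beta-lactamase reporter under UAS control in GeneBLAzer FXR HEK 293T cells (5000/well) measured with LiveBLAzer FRET substrate after 2 h at room temperature. Compound exposure lasted 16 h at 37C.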

[7] = qHTS assay to identify small molecule antagonists of the farnesoid-X-receptor (FXR) signaling pathway - cell viability counter screen (AID 743221; active = well fitted cell-killing curve with a large enough effect in the repeat runs, not every such curve was filed as active; also: nearly all actives have a fitted effect of over 50% in size)
Outline: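 Luminescence from CellTiter-Glo measures cytotoxicity in GeneBLAzer FXR-UAS-bla HEK 293T cells. Cells were exposed to compounds with 50 uM chenodeoxycholic acid (final) for 16 h at 37 C, in wells also used for the reporter readout.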

[8] = target: Vitamin D3 receptor (Homo sapiens) (UniProt P11473); test: qHTS assay to identify small molecule agonists of the vitamin D receptor (VDR) signaling pathway (AID 743222; calls by dose curve)
Outline: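 VDR-bla cells, 2,000/well; 4 h preincubation 37C; cpd (DMSO) 16 h; LiveBLAzer B/G substrate 2 h RT; fluorescence intensity read.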

[9] = qHTS assay to identify small molecule agonists of the vitamin D receptor (VDR) signaling pathway - cell viability counter screen (AID 743224); also: series mostly up to about 63 µM; nearly all actives have a fitted effect of over 50% in size
Outline: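 Luminescence from CellTiter-Glo, read after 30 min at room temperature, reports viability of VDR-bla cells treated with compounds for 16 h at 37C in the wells used for the beta-lactamase FRET read.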

[10] = target: Vitamin D3 receptor (Homo sapiens) (UniProt P11473); test: qHTS assay to identify small molecule antagonists of the vitamin D receptor (VDR) signaling pathway (AID 743223; active = well fitted inhibition curve with a large enough effect in the signal ratio in the repeat runs, not every such curve was filed as active; the % refers to the signal ratio)
Outline: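 Antagonist mode uses 1alpha,25-dihydroxyvitamin D3 at 3 nM final as stimulus. VDR-bla cells receive compounds in DMSO, incubate 16 h at 37C, then a beta-lactamase FRET substrate for 2 h at room temperature before fluorescence measurement.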

Measured: Potency

Bile acid receptor (Homo sapiens), sequence (Q96RI1 whole entry, looked up): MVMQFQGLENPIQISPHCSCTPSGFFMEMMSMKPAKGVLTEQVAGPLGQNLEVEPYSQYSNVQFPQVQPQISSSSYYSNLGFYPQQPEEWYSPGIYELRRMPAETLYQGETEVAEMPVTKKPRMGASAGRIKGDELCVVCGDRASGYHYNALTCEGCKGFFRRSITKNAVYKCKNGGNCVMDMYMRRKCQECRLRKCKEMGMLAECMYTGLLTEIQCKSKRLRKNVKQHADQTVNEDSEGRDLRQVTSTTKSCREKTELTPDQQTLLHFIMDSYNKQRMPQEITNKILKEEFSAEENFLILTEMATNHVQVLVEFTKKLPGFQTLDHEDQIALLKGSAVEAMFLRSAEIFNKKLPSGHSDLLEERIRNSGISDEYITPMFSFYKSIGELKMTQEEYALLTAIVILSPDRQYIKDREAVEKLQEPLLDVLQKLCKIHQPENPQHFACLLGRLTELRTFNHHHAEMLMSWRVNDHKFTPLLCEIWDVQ
Peroxisome proliferator-activated receptor delta (Homo sapiens), sequence (Q03181 whole entry, looked up): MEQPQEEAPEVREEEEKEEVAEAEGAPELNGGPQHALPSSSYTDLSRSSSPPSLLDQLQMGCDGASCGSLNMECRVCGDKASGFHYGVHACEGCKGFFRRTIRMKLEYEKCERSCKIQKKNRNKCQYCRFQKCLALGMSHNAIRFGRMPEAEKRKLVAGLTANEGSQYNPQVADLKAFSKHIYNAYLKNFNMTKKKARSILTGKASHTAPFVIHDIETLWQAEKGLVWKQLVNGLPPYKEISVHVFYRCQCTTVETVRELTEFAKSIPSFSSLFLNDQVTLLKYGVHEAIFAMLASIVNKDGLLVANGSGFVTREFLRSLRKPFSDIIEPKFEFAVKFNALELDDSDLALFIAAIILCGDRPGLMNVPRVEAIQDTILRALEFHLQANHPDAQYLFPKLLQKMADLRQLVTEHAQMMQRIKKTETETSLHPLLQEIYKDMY
Vitamin D3 receptor (Homo sapiens), sequence (P11473 whole entry, looked up): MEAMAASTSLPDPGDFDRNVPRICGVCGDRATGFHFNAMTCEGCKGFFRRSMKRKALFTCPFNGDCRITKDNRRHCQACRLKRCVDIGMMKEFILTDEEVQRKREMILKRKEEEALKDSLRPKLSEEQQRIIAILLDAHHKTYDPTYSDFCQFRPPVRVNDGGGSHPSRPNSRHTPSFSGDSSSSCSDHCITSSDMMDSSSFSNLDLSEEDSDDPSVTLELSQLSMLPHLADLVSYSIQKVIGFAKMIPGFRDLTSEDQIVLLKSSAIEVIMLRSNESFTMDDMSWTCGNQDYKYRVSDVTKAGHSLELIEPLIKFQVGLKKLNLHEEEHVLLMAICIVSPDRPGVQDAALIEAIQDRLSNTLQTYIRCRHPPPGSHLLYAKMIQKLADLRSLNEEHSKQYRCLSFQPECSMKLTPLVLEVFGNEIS

CC(C=O)Cc1ccc(C(C)(C)C)cc1 (centres undefined)
not listed: [10]
inactive: all other assays above

Nc1cccc(C(F)(F)F)c1
not listed: [8] | [10]
inactive: all other assays above

Cc1ccc([N+](=O)[O-])cc1N
inactive: all assays above

COC(=O)/C=C\C(=O)OC
not listed: [4] | [6]
inactive: all other assays above

CCOC(=O)CC(=O)OCC
inactive: all assays above

CCOC(=O)c1ccc(O)cc1
inactive: all assays above

COCN(COC)c1nc(N(COC)COC)nc(N(COC)COC)n1
inactive: all assays above

CC(=O)c1nccs1
not listed: [4] | [6]
inactive: all other assays above

Oc1ccc(Cc2ccccc2O)cc1
inactive: all assays above

CCCCC(CC)COC(=O)c1ccc(C(=O)OCC(CC)CCCC)cc1 (centres undefined)
not listed: [8] | [10]
inactive: all other assays above

CCCCCC(C)=O
not listed: [4] | [6]
inactive: all other assays above

C=C(CC(=O)O)C(=O)O
inactive: all assays above

O=C1OC(=O)c2c(Cl)c(Cl)c(Cl)c(Cl)c21
not listed: [8] | [10]
inactive: all other assays above

CCCCCCCCO
not listed: [4] | [6]
inactive: all other assays above

CCn1cc(C(=O)O)c(=O)c2cc3c(cc21)OCO3
inactive: all assays above

NC(=O)c1ncn([C@@H]2O[C@H](CO)[C@@H](O)[C@H]2O)n1
inactive: [1] | [2] | [3] | [5] | [7]

Cc1cc(C)c(O)c(C)c1
not listed: [8] | [10]
inactive: all other assays above

C=C1C[C@]23C[C@@]1(O)CC[C@H]2[C@@]12C=C[C@H](O)[C@@](C)(C(=O)O1)[C@H]2[C@@H]3C(=O)O
inactive: all assays above

C=CC(=O)NCOCCCC
not listed: [4] | [6]
inactive: all other assays above

COc1ccc2cc3[n+](cc2c1OC)CCc1cc2c(cc1-3)OCO2
not listed: [8]
inactive: all other assays above

Cc1ccc(C)c(S(=O)(=O)O)c1
not listed: [4] | [6]
inactive: all other assays above

Cc1ncc(CO)c(CO)c1O
inactive: all assays above

OB(O)O
inactive: all assays above

Cc1ccc(Cl)cc1
inactive: all assays above

CCc1cccc(O)c1
inactive: all assays above

OC[C@H]1O[C@@H](Oc2ccc(O)cc2)[C@H](O)[C@@H](O)[C@@H]1O
not listed: [4] | [6]
inactive: all other assays above

CC(=O)CC(=O)N(C)C
inactive: all assays above

CCCCCCC(=O)O
inactive: all assays above

CN=C(NC#N)NCCSCc1nc[nH]c1C
inactive: all assays above

COc1c(Cl)ccc(Cl)c1C(=O)O
not listed: [4] | [6]
inactive: all other assays above

Cc1ccc(C(C)C)cc1
inactive: all assays above

COC(=O)CCCCC(=O)OC
inactive: all assays above
